# In all, about 1,100 compounds were measured (“Wnt reporter firefly/Renilla luciferase ratio relative to plate median”: median about 1.1, highest 2% from about 1.6 on). The full list was thinned out, with the highest values kept by preference.
# Test system: HEK293T (UBE3A T485A transfected, BAR Wnt reporter)
# Experiment: Wnt reporter firefly/Renilla luciferase ratio relative to plate median (fold (linear ratio)); higher = more Wnt/beta-catenin reporter activation
# Settings: 24 h
# How it was run: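 HEK293T cells were seeded at 4500 cells/well in white 384-well plates and grown in DMEM with 10% FBS at 37°C and 5% CO2. The cells were transfected using Fugene 6 with a BAR firefly luciferase Wnt reporter, TK-Renilla and an expression plasmid, and four hours later robots added the chemicals at 0.01–100 uM for 24 h before a Dual-Glo luciferase readout. Wnt activity was taken as the firefly/Renilla ratio and cell health as raw Renilla, each median-centred per plate. Values are averages of four biological replicates.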
Compound,Wnt reporter firefly/Renilla luciferase ratio (concentration: 0.1 uM),Wnt reporter firefly/Renilla luciferase ratio (concentration: 1 uM),Wnt reporter firefly/Renilla luciferase ratio (concentration: 10 uM),Wnt reporter firefly/Renilla luciferase ratio (concentration: 100 uM),Wnt reporter firefly/Renilla luciferase ratio (concentration: 0.01 uM)
Cc1c(COC(=O)[C@H]2[C@@H](/C=C(\Cl)C(F)(F)F)C2(C)C)cccc1-c1ccccc1 [Bifenthrin],1.35,1.11,0.982,0.325,0.843
CCCC1COC(Cn2cncn2)(c2ccc(Cl)cc2Cl)O1 (configuration not stated) [Propiconazole],1.03,1.17,0.78,–,0.957
CON=C(C(=O)OC)c1ccccc1CON=C(C)c1cccc(C(F)(F)F)c1 [Trifloxystrobin],1.03,0.939,0.327,–,0.871
COP(=O)(OC)O/C(C)=C/C(=O)N(C)C [Dicrotophos],1.12,1.1,0.957,1.09,1.29
O=C(O)C(F)(F)C(F)(F)C(F)(F)C(F)(F)C(F)(F)F,1.16,1.48,1.38,2.14,–
CCN(CC)N=O [N-Nitrosodiethylamine],1.12,1.13,1.27,1.82,–
"Nn1cnnc1 [4-Amino-1,2,4-triazole]",1.22,0.928,1.27,1.43,–
Nc1ccc2ccccc2c1 [2-Naphthylamine],0.991,0.869,0.998,0.629,–
CCOP(=S)(OCC)SCSC(C)(C)C [Terbufos],1.28,1.01,1.16,1.27,–
CCCCCCCCOC(=O)c1ccccc1C(=O)OCCCCCCCC [Dioctyl phthalate],1.21,1.11,1.04,1.25,–
COC(=O)N(C(=O)N1CO[C@@]2(C(=O)OC)Cc3cc(Cl)ccc3C2=N1)c1ccc(OC(F)(F)F)cc1 [Indoxacarb],0.96,1.2,0.895,0.242,0.92
CCCN(CCC)c1c([N+](=O)[O-])cc(C(C)C)cc1[N+](=O)[O-] [Isopropalin],1.07,1.04,1.11,1.31,–
CNC(=O)/C=C(\C)OP(=O)(OC)OC [Monocrotophos],1.1,1.22,1.06,1.12,0.971
C=CCc1ccc2c(c1)OCO2 [Safrole],1.26,1.37,0.895,1.23,–
O=C(O)C(F)(F)C(F)(F)C(F)(F)C(F)(F)C(F)(F)C(F)(F)C(F)(F)C(F)(F)C(F)(F)F,0.93,1.14,1.04,1.19,–
"CCN(CC)CCO [N,N-Diethylethanolamine]",1.01,1.07,0.956,1.44,–
"CN(C)c1ccc(Cc2ccc(N(C)C)cc2)cc1 [4,4'-Methylenebis(N,N-dimethylaniline)]",1.02,1.07,1.14,0.474,–

Compound,Wnt reporter firefly/Renilla luciferase ratio (concentration: 0.1 uM),Wnt reporter firefly/Renilla luciferase ratio (concentration: 1 uM),Wnt reporter firefly/Renilla luciferase ratio (concentration: 10 uM),Wnt reporter firefly/Renilla luciferase ratio (concentration: 100 uM),Wnt reporter firefly/Renilla luciferase ratio (concentration: 0.01 uM)
C=CCOC(=O)c1ccccc1C(=O)OCC=C [Diallyl phthalate],1.17,1.04,1.22,1.09,–
CCOP(=S)(Oc1ccc([N+](=O)[O-])cc1)c1ccccc1 (configuration not stated),1.05,1.07,0.965,0.846,–
CCCCC(CC)COC(=O)c1ccccc1C(=O)OCC(CC)CCCC (configuration not stated) [Di(2-ethylhexyl) phthalate],0.902,1.01,1.09,0.42,0.948
CC(C)N1C(=O)N(c2ccccc2)CSC1=NC(C)(C)C [Buprofezin],1.69,1.16,1.12,0.27,1.25
C/C(=N\C#N)N(C)Cc1ccc(Cl)nc1 [Acetamiprid],0.96,0.904,1.08,1.18,1.26
O=S(=O)([O-])C(F)(F)C(F)(F)C(F)(F)C(F)(F)C(F)(F)C(F)(F)F.[K+],1.21,0.967,1.07,1.21,–
CCCCOC(=O)[C@@H](C)Oc1ccc(Oc2ccc(C#N)cc2F)cc1 [Cyhalofop-butyl],0.959,1.06,0.848,0.697,1.1
C1=Cc2cccc3cccc1c23 [Acenaphthylene],1.29,1.26,1.41,0.898,–
CS(=O)(=O)c1ccc(C(=O)C2C(=O)CCCC2=O)c([N+](=O)[O-])c1 [Mesotrione],1.82,0.968,1.14,1.16,1.7
CC(C)(C)c1ccccc1O [2-tert-Butylphenol],1.53,1.54,1.25,0.813,–
Clc1ccc(C(c2ccccc2Cl)C(Cl)(Cl)Cl)cc1 (configuration not stated),0.989,0.858,0.978,1.08,–
CC(Cl)(Cl)C(=O)O [Dalapon],1.05,1.18,1.08,1.25,–
Cn1cc(-c2ccccc2)c(=O)c(-c2cccc(C(F)(F)F)c2)c1 [Fluridone],1.28,0.917,0.825,0.175,–
CCOC(=O)C(C)OC(=O)c1cc(Oc2ccc(C(F)(F)F)cc2Cl)ccc1[N+](=O)[O-] (configuration not stated) [Lactofen],1.3,1.14,1.16,0.261,1.04
CCOC1Oc2ccc(OS(C)(=O)=O)cc2C1(C)C (configuration not stated) [Ethofumesate],0.973,1.03,1.14,1.86,1.05
"c1ccc(NNc2ccccc2)cc1 [1,2-Diphenylhydrazine]",1.25,1.04,1.19,1.27,–
CN(C)C(=O)Nc1ccc(Cl)cc1 [Monuron],0.888,0.901,1.09,1.04,–

# Source: the supplement of paper PMC9254222
